# Out of some 290,000 compounds screened, about 3,000 (1%) were called active. Cut-off read from the data, not from the text of the source: active = inhibition mostly above about 36% (no sharp cut-off); inactive = mostly below about 34%. The entries come from a sample that favours actives as a whole.
# Biological target: T1, Nucleotide-binding oligomerization domain-containing protein 1, Homo sapiens (UniProt Q9Y239)
# T1 sequence (whole entry): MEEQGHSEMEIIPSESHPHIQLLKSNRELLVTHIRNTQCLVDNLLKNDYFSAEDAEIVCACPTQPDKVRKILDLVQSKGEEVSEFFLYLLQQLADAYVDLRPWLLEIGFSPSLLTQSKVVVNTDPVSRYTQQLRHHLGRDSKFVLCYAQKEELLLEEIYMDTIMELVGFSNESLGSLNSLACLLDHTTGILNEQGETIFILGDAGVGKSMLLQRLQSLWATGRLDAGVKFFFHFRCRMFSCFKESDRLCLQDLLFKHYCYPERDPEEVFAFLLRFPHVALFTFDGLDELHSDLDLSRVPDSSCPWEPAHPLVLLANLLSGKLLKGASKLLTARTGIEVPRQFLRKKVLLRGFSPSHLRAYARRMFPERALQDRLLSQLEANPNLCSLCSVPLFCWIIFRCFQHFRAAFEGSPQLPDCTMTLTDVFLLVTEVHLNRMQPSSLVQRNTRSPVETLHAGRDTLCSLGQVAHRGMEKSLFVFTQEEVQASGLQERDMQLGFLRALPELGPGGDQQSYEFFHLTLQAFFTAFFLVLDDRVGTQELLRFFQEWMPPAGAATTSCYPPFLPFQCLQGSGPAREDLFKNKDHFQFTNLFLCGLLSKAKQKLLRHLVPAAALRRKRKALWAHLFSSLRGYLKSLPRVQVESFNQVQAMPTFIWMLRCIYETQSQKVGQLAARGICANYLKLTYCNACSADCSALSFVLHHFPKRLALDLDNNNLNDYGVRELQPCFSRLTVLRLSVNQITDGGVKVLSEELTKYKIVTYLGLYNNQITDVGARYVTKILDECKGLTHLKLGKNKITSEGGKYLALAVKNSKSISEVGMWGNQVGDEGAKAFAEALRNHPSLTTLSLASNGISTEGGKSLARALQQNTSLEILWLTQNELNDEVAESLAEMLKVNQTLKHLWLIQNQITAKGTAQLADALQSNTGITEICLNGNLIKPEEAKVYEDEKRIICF
# Test: NOD1 signaling inhibitors, primary screen, cell-based, luminescence, uHTS (AID 1578)
row,Structure (SMILES),outcome
1,CCC(=O)Nc1ccc(C(=O)Cn2ncc(Cl)c(Cl)c2=O)cc1,active
2,COc1ccc(C(C(=O)NC2CCCCC2)N(C(=O)CCl)c2cccc(Cl)c2)cc1 (stereo not drawn),active
3,CCCc1nnc(NC(=O)c2nc(S(=O)(=O)Cc3ccc(C)cc3)ncc2Cl)s1,active
4,O=C(/C(=C\c1ccccc1)c1nc2ccccc2[nH]1)c1ccc(Cl)cc1,active
5,COc1ccccc1/C=C/C(=O)c1c2c(c(C)[nH]c1=O)CCCC2,active
6,O=C(c1nnsc1S(=O)(=O)c1ccc(Cl)cc1)N1CCOCC1,active
7,Cn1c(-c2ccccc2)c(C(=O)CCl)c2ccccc21,active
8,COCCOC(=O)c1[nH]c2c(c1C)C(=O)CC(c1cc(OC)c(OC)c(OC)c1)C2 (stereo not drawn),active
9,Cc1ccc(Cc2cnc(N3C(=N)SC(C)C3=O)s2)cc1 (stereo not drawn),active
10,COc1ccc(NC(=O)/C(Cl)=C(/Cl)S(=O)(=O)Cc2ccc(C)cc2)cn1,active
11,COc1cc(/C=C2\SC(=N)N(c3ccc(F)cc3)C2=O)ccc1O,active
12,O=C(N/N=C/c1ccc([N+](=O)[O-])s1)c1cccc(Br)c1,active
13,Cc1ccc(NC(=O)CSc2ncnc3ccccc23)cc1S(=O)(=O)N1CCOCC1,active
14,CN(Cc1ccccc1)S(=O)(=O)c1nnc(NC(=O)c2ccc(F)cc2)s1,active
15,O=C(Nc1ccccc1C(=O)Nc1nnc(C(F)(F)F)s1)c1ccccc1,active
16,CN(C)c1ccc(C(=O)Nc2nnc(-c3ccc(Cl)cc3)o2)cc1,active
17,O=C(CSc1nnc2c(n1)[nH]c1ccccc12)NC1CCCCC1,active
18,Cc1ccc(-c2csc(N3CCC(NS(=O)(=O)c4ccc5c(c4)OCCO5)CC3)n2)cc1,active
19,Cc1ccc(S(=O)(=O)c2ncccc2[N+](=O)[O-])cc1,active
20,Nc1c(Cl)ncnc1N/N=C/c1ccccn1,active
21,Cc1nc2ccc(NS(=O)(=O)c3ccc(F)c(C)c3)cc2[nH]1,active
22,Cc1ccc(C(=O)N/N=C/c2ccc([N+](=O)[O-])s2)cc1,active

row,Structure (SMILES),outcome
1,Cc1cc(Nc2cccc([N+](=O)[O-])c2)n2c(nc3ccccc32)c1C#N,active
2,O=[N+]([O-])c1cc([N+](=O)[O-])c2oc(-c3ccccc3)c(Br)c2c1O,active
3,CCOC(=O)c1sc(NC(=O)CSc2nc3c(cc2C#N)CCCCCC3)c(C#N)c1C,active
4,CCOC(=O)c1c(NC(=S)NCCc2ccccc2)sc2c1CC(C(C)C)OC2 (stereo not drawn),active
5,COC(=O)Cc1[nH]n(-c2nc3ccccc3s2)c(=O)c1C(C)=Nc1ccc(C)cc1,active
6,c1ccc(CCc2nn3c(-c4ccncc4)nnc3s2)cc1,active
7,O=C(OCn1ncc(Cl)c(Cl)c1=O)c1cccc(C(F)(F)F)c1,active
8,CC(=O)c1c(C)[nH]c(C(=O)COC(=O)c2cccc(S(=O)(=O)N(C)c3ccccc3)c2)c1C,active
9,CC(=O)N1CCCc2cc(S(=O)(=O)N3CCCC(C(=O)N4CCN(c5cccc(Cl)c5)CC4)C3)ccc21 (stereo not drawn),active
10,Cc1ccc(CSC(Nc2ccc(F)cc2)=C(C#N)C#N)cc1,active
11,COc1ccc(-c2cc(C(F)(F)F)nc(S(=O)(=O)CCCC(=O)Nc3cccc(O)c3)n2)cc1OC,active
12,CC[C@@]1(O)C(=O)OCc2c1cc1n(c2=O)Cc2cc3c(N)cccc3nc2-1,active
13,O=C1CCC2S/C(=C/Nc3ccc(C(F)(F)F)cc3)C(=O)N12 (stereo not drawn),active
14,CC1(C)CC(N2CCN(C(c3ccccc3)c3ccccc3)CC2)=CC(=[N+]2CCCCC2)C1.[I-],active
15,CC(C)(C)C(=O)Nc1ccc(NC(=O)c2ccco2)nc1,active
16,N#CCc1ccc(NC(=O)c2ccc(CN3CCc4ccccc4C3)cc2)cc1,active
17,COc1ccc(-c2cc(C(F)(F)F)nc(S(=O)(=O)CCCC(=O)Nc3cccnc3Cl)n2)cc1OC,active
18,CCN(CC)S(=O)(=O)c1cccc(NC(=O)Nc2cccc(C(F)(F)F)c2)c1,active
19,O=C(Nc1nnc(-c2ccccc2Cl)o1)c1ccc(S(=O)(=O)N2CCCCCC2)cc1,active
20,O=C(Nc1ccccn1)C1CCN(c2ncnc3c2nc2n3CCCCC2)CC1,active
21,CS(=O)(=O)c1ccc(C(=O)OCc2nnc(-c3ccccc3)o2)cc1[N+](=O)[O-],active
22,CC1=CC(C)(C)Nc2ccc(OC(=O)CN3C(=O)CCC3=O)cc21,active

row,Structure (SMILES),outcome
1,CCOC(=O)COc1ccc2ccccc2c1/C=C/[N+](=O)[O-],active
2,CCOc1ccc(/C=C/C(O)=C2/C(=O)N(C)C3(C)CC2c2ccccc2O3)cc1OC (stereo not drawn),active
3,O=C(Nc1ccc(F)cc1)c1ccc(CN2CCc3ccccc3C2)cc1,active
4,Cc1nc2sc(C(N)=O)c(N)c2c2c1CCCC2,active
5,S=c1[nH]nc(C2CCCCC2)n1/N=C/c1ccncc1,active
6,COc1cccc(C(=O)N/N=C(/c2ccccc2)c2ccccn2)c1,active
7,COc1ccc2cc3c(N)nn(C(=O)c4ccccc4[N+](=O)[O-])c3nc2c1,active
8,O=[N+]([O-])c1ccccc1S(=O)(=O)Nc1cccc2cccnc12,active
9,Cc1ccc2cccc(NS(=O)(=O)c3ccccc3)c2n1,active
10,Cc1sc2nc(CSc3ccccc3)nc(N3CCC(C(N)=O)CC3)c2c1C,active
11,N#C/C(=C\C=C\c1ccccc1[N+](=O)[O-])C(=O)NC1CCCCC1,active
12,O=S(=O)(Nc1cccc2ncccc12)c1cccs1,active
13,O=[N+]([O-])c1ccc(O)c(-c2cc(C(F)(F)F)nc(-c3ccccc3)n2)c1,active
14,O=C(Oc1cc2oc(=O)cc(-c3ccccc3)c2cc1Cl)C1CCCCC1,active
15,CCCCN(C)S(=O)(=O)c1ccc(C(=O)Nc2nnc(-c3cccs3)o2)cc1,active
16,CN1C(=O)/C(=C/c2ccccc2Cl)Sc2ccc(C(=O)N3CCCC3)cc21,active
17,COc1cc(/C=C/C(=O)c2ccc(NS(=O)(=O)c3ccc(C)cc3)cc2)cc(OC)c1O,active
18,O=C(Nc1nc(-c2ccccc2)cs1)C1CCCN(S(=O)(=O)c2ccccc2)C1 (stereo not drawn),active
19,COc1ccccc1N1CCN(c2nc(C)nc3c2oc2ccccc23)CC1.Cl,active
20,COc1ccc2ncn(-c3ccccc3)c2c1,active
21,CCOC(=O)/C=C/S(=O)(=O)c1ccc(NC(C)=O)cc1,active
22,c1csc(C2=Nn3c(nnc3-c3ccncc3)SC2)c1,active

row,Structure (SMILES),outcome
1,CCS(=O)(=O)c1ncc(Cl)c(C(=O)Nc2ccc(C)cc2)n1,active
2,CN(c1ccccc1)S(=O)(=O)c1ccc(C(=O)Nc2nnc(-c3ccc(F)cc3)o2)cc1,active
3,COc1ccc(OC)c(CCNC(=O)Cn2nc(C)c3c(C)n(-c4ccc(C)cc4)nc3c2=O)c1,active
4,O=c1[nH]c(-c2ccccn2)nc2sc(-c3ccccc3)cc12,active
5,O=C(Cn1ncc(Cl)c(Cl)c1=O)N1CCc2ccccc21,active
6,N#CC1=C(SCC(=O)NC23CC4CC(CC(C4)C2)C3)NC(=O)C(C#N)C12CCCCC2 (stereo not drawn),active
7,COc1ccc(C2C(O)C(c3c[nH]c4ccccc34)=NN2C(=O)CCl)cc1 (stereo not drawn),active
8,N#CC(c1cccc(Cl)c1)c1ccc2c(C(F)(F)F)cc(C(F)(F)F)nc2n1 (stereo not drawn),active
9,Cc1nn(Cc2ccc(Cl)cc2)c(C)c1NC(=O)c1noc2c1CCc1ccccc1-2,active
10,Cc1ccc(-n2nc3c(=O)n(C(C)C(=O)NCCc4cccs4)nc(C)c3c2C)cc1 (stereo not drawn),active
11,COc1ccc(-n2cnc3ccccc32)cc1,active
12,COc1ccc(-c2cc(C(F)(F)F)nc(S(C)(=O)=O)n2)cc1,active
13,O=S1(=O)Nc2c(ccc3cccnc23)-c2ccccc21,active
14,O=C(CNC(=O)OCc1ccccc1)Oc1cc2oc(=O)cc(-c3ccccc3)c2cc1Cl,active
15,COc1cccc(NC(=O)CN(C)CC(=O)Nc2ccc(C)c([N+](=O)[O-])c2)c1,active
16,CN(C)CC(CCC(CN(C)C)C(=O)c1ccccc1)C(=O)c1ccccc1.Cl (stereo not drawn),active
17,Cc1nc(SCC(=O)Nc2nc3ccccc3s2)c(C#N)c(C)c1C,active
18,Cc1ccc2c(c1)[nH]c1c(N3CCN(Cc4ccccc4)CC3)ncnc12,active
19,COc1ccc(S(=O)(=O)Nc2ccccc2C(=O)Nc2nc(-c3ccc(F)cc3)cs2)cc1OC,active
20,COc1ccccc1N1CCN(C(=O)C2CCCN(S(=O)(=O)c3ccc4c(c3)oc(=O)n4C)C2)CC1 (stereo not drawn),active
21,Cc1nnc(SCC(=O)N2CCC(c3noc4ccc(F)cc34)CC2)s1,active
22,COc1ccc(CNc2ncnc3ccccc23)cc1,active

row,Structure (SMILES),outcome
1,Br.CCCCCCCCCn1ccc(=N)cc1,active
2,O=C(c1cc(COc2cccc3cnccc23)on1)N1CCC(c2ccccc2Cl)C1 (stereo not drawn),active
3,O=c1c2c(nc3c(-c4ccc(Cl)cc4)c[nH]n13)CCCC2,active
4,Cc1ccc(-c2noc(CCCC(=O)NC3CCCCC3)n2)cc1,active
5,Cc1ccc(OCC(=O)c2cc(C)n(Cc3ccco3)c2C)c([N+](=O)[O-])n1,active
6,CS(=O)(=O)Nc1ccccc1C(=O)Nc1cc(Cl)cc(Cl)c1,active
7,Cc1ccc(-n2nc3c(=O)n(CC(=O)NC(C)CCc4ccccc4)nc(C)c3c2C)cc1 (stereo not drawn),active
8,O=C(N/N=C/c1ccccn1)c1ccc(Cl)c(Cl)c1,active
9,O=C(Nc1ccccc1)C1=C(c2ccccc2)S(=O)(=O)CCS1(=O)=O,active
10,O=C(COc1ccc(Br)cc1)Nc1ccc(Cc2ccncc2)cc1,active
11,N=C1SCC(=O)N1c1ncc(Cc2ccc(F)cc2)s1,active
12,Cc1ccc(-c2csc(NC(=O)c3ccc4c(=O)n5c(nc4c3)CCCCC5)n2)cc1,active
13,O=C(O)c1c(NC(=O)c2cccc3ccccc23)sc2c1CCC2,active
14,O=C(NCc1ccccc1)c1sc(=S)n2c1[nH]c(=O)c1ccccc12,active
15,COc1ccc(-c2nnc(NC(=O)c3ccc(F)cc3)o2)cc1,active
16,COc1ccc(-c2[nH]ncc2-c2ccc3c(c2)OCCO3)c(O)c1,active
17,COc1ccc(OC)c(NC(=O)CSc2ncnc3c2cnn3-c2ccccc2Cl)c1,active
18,Cc1cc(C(=O)CSc2nc3ccccc3c(=O)n2C)c(C)n1Cc1ccc2c(c1)OCO2,active
19,COc1ccc(CCNC(=O)C(C)n2nc(C)c3c(C)n(-c4ccc(C)cc4)nc3c2=O)c(OC)c1 (stereo not drawn),active
20,Cc1ccc(-c2csc3ncnc(Sc4nnc(CN5CCCCCC5=O)o4)c23)cc1,active

# From the GenesisPotency data set
